# Test results: ChEMBL document CHEMBL1961873, “Compounds: GSK PKIS; Assays: Nanosyn kinase panel” (2012)
# Experiments:
# [1] = molecular target: T1, Inhibitor of nuclear factor kappa-B kinase subunit epsilon (Homo sapiens) (UniProt Q14164); conditions: at 1 µM;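 further: reported values are averaged percent inhibition figures against human IKKε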
# T1 sequence (whole entry): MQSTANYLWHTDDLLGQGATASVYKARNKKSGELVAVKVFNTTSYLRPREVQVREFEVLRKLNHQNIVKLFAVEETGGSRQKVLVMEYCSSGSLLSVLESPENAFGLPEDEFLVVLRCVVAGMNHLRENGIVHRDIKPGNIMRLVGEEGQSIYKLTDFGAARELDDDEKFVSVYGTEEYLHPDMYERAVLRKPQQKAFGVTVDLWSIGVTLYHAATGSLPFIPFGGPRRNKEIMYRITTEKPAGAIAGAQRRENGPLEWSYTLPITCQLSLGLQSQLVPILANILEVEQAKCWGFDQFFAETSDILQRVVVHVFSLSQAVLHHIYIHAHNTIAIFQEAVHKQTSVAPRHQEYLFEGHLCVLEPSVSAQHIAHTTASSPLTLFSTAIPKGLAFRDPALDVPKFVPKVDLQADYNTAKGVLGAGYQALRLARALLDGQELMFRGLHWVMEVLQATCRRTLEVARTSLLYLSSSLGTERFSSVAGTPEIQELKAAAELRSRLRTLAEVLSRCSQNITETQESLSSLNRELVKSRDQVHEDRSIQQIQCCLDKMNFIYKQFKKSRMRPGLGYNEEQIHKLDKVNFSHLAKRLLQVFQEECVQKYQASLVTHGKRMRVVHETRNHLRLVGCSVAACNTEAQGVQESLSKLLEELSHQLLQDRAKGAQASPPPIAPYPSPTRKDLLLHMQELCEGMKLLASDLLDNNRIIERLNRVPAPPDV
# [2] = molecular target: T2, Serine/threonine-protein kinase Nek1 (Homo sapiens) (UniProt Q96PY6); conditions: at 0.1 µM
# T2 sequence (whole entry): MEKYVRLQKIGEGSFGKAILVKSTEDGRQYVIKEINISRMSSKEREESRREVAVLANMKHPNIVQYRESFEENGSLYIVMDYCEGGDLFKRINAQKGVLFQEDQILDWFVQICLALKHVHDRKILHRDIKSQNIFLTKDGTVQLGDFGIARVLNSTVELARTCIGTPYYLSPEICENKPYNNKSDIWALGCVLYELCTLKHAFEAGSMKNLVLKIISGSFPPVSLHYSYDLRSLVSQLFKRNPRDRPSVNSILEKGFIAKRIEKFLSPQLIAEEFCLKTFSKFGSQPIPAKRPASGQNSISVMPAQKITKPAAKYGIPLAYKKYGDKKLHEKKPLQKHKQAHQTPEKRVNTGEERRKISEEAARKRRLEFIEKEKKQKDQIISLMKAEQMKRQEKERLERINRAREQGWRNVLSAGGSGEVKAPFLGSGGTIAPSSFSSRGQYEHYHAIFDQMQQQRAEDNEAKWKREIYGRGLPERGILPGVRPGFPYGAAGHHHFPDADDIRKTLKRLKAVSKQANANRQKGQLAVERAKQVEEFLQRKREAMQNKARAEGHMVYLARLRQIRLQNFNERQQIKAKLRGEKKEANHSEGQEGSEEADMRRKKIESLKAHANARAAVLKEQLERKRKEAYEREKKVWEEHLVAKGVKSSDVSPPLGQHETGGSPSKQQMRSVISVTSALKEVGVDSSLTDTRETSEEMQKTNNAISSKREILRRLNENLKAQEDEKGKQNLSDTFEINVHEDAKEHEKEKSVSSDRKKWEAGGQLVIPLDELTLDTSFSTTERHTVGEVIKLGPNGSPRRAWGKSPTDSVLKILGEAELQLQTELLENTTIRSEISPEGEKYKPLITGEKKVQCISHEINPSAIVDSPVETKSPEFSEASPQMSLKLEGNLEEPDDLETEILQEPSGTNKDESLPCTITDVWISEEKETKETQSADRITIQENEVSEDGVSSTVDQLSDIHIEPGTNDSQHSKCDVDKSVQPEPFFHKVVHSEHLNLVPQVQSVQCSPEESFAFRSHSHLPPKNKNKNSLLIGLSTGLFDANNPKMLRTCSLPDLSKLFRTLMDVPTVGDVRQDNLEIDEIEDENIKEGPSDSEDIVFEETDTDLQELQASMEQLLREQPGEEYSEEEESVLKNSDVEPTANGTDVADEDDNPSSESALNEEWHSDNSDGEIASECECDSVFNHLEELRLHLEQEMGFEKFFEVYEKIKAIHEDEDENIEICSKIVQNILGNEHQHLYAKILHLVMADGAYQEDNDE
# [3] = molecular target: T2, Serine/threonine-protein kinase Nek1 (Homo sapiens); conditions: at 1 µM
# [4] = molecular target: T3, Serine/threonine-protein kinase Nek2 (Homo sapiens) (UniProt P51955); conditions: at 0.1 µM
# T3 sequence (whole entry): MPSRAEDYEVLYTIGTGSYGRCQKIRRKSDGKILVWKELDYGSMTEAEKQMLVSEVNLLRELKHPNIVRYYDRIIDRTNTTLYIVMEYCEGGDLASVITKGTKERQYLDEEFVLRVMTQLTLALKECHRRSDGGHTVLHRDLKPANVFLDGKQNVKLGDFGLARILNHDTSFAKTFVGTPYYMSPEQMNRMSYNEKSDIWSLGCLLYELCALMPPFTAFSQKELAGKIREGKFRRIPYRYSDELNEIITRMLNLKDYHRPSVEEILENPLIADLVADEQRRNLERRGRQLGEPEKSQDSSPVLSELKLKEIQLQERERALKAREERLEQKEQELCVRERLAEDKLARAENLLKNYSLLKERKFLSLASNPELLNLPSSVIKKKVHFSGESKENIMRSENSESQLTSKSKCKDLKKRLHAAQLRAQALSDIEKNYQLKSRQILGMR
# [5] = molecular target: T3, Serine/threonine-protein kinase Nek2 (Homo sapiens); conditions: at 1 µM
# [6] = molecular target: Serine/threonine-protein kinase Nek6 (Homo sapiens) (UniProt Q9HC98); conditions: at 0.1 µM
# Sequence of Serine/threonine-protein kinase Nek6 (Homo sapiens) (Q9HC98 whole entry): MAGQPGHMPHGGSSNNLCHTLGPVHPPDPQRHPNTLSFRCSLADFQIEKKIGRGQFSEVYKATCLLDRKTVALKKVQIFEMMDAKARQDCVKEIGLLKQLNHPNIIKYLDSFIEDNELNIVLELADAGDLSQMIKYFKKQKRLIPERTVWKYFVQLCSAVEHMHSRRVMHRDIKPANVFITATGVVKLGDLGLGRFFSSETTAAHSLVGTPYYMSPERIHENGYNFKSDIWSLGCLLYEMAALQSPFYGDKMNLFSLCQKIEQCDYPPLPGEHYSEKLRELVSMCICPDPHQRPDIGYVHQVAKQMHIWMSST
# [7] = molecular target: Serine/threonine-protein kinase Nek6 (Homo sapiens) (UniProt Q9HC98); conditions: at 1 µM
# [8] = molecular target: Serine/threonine-protein kinase Nek7 (Homo sapiens) (UniProt Q8TDX7); conditions: at 0.1 µM
# Sequence of Serine/threonine-protein kinase Nek7 (Homo sapiens) (Q8TDX7 whole entry, looked up): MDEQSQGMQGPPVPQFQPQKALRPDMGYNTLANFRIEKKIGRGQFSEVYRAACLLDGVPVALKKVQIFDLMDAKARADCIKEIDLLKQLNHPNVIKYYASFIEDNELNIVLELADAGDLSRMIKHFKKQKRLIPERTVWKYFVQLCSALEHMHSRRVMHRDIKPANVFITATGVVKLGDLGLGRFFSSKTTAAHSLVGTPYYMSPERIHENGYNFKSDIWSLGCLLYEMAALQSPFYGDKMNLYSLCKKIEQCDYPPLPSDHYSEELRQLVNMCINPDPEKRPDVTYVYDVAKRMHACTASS
# [9] = molecular target: Serine/threonine-protein kinase Nek7 (Homo sapiens) (UniProt Q8TDX7); conditions: at 1 µM
# [10] = molecular target: T4, Serine/threonine-protein kinase Nek9 (Homo sapiens) (UniProt Q8TD19); conditions: at 0.1 µM
# T4 sequence (whole entry): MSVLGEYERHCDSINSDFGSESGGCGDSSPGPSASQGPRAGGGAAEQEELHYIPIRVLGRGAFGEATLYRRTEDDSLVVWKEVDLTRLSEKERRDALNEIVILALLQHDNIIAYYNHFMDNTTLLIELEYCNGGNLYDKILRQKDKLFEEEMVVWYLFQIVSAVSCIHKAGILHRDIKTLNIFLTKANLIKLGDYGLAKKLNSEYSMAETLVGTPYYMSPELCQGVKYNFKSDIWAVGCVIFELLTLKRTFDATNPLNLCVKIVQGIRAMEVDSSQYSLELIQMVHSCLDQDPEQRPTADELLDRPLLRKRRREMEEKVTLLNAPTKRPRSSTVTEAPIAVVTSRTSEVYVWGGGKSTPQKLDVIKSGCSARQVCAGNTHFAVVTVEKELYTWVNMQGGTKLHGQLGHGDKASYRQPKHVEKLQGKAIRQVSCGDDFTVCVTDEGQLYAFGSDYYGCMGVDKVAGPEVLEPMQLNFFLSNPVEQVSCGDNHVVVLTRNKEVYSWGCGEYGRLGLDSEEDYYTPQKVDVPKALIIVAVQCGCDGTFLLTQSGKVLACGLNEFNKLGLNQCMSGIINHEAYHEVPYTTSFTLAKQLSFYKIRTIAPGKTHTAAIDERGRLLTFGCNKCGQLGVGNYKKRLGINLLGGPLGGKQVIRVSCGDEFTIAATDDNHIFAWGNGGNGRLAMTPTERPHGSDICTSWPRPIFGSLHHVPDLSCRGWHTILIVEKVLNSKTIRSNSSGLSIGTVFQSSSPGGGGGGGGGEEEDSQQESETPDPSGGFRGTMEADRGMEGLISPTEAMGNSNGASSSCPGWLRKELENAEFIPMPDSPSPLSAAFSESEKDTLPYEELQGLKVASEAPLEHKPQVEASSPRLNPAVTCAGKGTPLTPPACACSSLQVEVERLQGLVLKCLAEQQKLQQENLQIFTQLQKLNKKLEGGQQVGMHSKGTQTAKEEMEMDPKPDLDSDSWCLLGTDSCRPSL
# [11] = molecular target: T4, Serine/threonine-protein kinase Nek9 (Homo sapiens); conditions: at 1 µM
# [12] = molecular target: Serine/threonine-protein kinase PLK1 (Homo sapiens) (UniProt P53350); conditions: at 0.1 µM
# Sequence of Serine/threonine-protein kinase PLK1 (Homo sapiens) (P53350 whole entry): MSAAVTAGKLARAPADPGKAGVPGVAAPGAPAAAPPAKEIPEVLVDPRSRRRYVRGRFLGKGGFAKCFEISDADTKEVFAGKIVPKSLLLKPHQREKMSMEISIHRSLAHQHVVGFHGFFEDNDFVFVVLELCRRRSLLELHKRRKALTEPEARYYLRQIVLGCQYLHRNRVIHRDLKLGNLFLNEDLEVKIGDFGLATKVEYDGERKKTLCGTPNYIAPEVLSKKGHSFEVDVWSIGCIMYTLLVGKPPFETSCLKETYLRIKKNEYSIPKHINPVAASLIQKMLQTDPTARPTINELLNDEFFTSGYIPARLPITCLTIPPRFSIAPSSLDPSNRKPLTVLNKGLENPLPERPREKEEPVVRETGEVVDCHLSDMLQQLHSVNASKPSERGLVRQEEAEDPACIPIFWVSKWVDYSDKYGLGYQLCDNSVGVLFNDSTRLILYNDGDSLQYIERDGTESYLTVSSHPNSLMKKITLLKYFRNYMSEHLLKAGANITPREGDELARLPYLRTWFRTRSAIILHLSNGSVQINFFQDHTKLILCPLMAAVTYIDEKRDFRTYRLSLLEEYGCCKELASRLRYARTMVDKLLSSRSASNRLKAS
# [13] = molecular target: Serine/threonine-protein kinase PLK1 (Homo sapiens) (UniProt P53350); conditions: at 1 µM
# [14] = molecular target: T5, Dual specificity protein kinase TTK (Homo sapiens) (UniProt P33981); conditions: at 0.1 µM
# T5 sequence (whole entry): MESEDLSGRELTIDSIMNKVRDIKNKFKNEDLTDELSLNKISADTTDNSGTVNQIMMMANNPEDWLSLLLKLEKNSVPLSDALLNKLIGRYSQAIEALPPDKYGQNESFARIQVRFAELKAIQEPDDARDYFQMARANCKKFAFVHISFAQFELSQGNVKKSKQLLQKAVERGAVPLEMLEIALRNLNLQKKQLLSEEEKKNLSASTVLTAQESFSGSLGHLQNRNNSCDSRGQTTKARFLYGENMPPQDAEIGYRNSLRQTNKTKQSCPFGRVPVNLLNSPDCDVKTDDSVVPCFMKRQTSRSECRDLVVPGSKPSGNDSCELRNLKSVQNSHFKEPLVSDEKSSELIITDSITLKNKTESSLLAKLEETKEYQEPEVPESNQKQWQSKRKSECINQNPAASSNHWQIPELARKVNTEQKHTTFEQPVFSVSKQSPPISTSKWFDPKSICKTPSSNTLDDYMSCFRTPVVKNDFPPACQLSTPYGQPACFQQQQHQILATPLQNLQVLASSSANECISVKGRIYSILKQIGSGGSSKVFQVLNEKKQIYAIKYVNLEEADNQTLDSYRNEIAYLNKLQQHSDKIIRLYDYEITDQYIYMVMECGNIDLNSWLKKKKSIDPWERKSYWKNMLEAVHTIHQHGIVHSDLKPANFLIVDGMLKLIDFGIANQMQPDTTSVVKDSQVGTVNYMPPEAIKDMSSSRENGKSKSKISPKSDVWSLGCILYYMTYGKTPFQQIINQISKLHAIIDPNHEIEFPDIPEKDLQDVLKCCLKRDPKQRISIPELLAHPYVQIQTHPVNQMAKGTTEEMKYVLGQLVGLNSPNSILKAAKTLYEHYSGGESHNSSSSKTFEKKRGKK
# [15] = system: T6, Receptor-type tyrosine-protein kinase FLT3 (Homo sapiens), P36888 [D835Y]; conditions: at 1 µM
# T6 sequence (whole entry): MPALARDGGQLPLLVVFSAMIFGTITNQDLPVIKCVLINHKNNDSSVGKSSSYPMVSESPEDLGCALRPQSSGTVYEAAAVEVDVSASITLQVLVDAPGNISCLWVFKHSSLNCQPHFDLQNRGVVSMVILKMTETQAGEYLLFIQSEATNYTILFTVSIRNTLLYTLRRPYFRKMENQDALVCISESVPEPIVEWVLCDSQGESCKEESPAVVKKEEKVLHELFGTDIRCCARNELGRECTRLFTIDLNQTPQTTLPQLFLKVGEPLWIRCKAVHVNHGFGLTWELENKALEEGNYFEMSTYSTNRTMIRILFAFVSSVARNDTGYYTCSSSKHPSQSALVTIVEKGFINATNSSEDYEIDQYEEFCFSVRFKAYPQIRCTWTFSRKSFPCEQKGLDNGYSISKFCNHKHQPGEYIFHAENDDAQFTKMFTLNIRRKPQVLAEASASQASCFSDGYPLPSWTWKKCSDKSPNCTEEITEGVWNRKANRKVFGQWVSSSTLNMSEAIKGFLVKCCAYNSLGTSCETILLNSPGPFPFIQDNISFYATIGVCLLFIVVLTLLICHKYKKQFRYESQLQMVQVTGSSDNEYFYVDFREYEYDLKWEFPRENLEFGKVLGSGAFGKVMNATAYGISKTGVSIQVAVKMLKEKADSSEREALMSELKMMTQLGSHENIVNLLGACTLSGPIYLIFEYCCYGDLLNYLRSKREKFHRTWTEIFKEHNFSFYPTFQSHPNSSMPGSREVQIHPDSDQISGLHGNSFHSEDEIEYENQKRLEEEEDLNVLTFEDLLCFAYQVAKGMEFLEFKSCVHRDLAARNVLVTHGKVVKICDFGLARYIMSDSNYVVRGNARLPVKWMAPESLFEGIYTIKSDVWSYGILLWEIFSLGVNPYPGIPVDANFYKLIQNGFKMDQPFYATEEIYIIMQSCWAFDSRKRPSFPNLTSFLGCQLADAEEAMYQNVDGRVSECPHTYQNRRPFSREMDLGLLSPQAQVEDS
# [16] = molecular target: Vascular endothelial growth factor receptor 3 (Homo sapiens) (UniProt P35916); conditions: at 0.1 µM
# Sequence of Vascular endothelial growth factor receptor 3 (Homo sapiens) (P35916 whole entry): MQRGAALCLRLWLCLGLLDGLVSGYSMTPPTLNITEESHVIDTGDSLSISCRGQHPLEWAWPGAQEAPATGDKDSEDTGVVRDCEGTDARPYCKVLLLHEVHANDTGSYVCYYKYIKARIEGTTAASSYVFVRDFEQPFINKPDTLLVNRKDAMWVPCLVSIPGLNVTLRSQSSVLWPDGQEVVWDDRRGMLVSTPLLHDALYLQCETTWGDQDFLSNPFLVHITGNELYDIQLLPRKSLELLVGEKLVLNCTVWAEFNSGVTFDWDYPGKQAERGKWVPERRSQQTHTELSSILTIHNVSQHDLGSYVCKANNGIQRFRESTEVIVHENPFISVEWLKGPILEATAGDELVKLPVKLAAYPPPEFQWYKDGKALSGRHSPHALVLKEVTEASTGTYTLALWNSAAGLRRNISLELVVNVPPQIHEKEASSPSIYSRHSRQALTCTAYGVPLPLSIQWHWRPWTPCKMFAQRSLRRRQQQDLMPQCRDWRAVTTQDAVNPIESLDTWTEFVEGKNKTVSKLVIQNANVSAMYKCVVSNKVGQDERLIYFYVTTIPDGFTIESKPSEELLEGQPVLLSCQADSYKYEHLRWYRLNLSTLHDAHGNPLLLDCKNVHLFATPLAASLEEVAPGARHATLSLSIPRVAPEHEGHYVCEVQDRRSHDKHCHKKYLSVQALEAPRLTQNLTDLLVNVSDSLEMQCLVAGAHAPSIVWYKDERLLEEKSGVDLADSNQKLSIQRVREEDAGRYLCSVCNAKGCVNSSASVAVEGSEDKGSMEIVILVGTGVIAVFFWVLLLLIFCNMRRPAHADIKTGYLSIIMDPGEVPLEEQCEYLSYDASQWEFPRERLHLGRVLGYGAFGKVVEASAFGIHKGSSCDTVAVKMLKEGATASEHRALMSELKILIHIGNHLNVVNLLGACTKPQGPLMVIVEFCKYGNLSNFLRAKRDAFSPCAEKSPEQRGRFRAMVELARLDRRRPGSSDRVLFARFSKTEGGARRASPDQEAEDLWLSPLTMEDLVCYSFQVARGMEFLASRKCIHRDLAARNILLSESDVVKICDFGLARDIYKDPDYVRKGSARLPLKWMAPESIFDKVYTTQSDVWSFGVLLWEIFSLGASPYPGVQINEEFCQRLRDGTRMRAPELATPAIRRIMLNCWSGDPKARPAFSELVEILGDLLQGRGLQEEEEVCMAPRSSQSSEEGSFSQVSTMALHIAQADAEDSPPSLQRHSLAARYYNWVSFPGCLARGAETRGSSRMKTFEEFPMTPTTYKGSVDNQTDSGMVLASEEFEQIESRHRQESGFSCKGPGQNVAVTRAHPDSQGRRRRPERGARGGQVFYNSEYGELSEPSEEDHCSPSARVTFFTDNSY
# [17] = molecular target: Vascular endothelial growth factor receptor 3 (Homo sapiens) (UniProt P35916); conditions: at 1 µM
# [18] = molecular target: Macrophage colony-stimulating factor 1 receptor (Homo sapiens) (UniProt P07333); conditions: at 0.1 µM
# Sequence of Macrophage colony-stimulating factor 1 receptor (Homo sapiens) (P07333 whole entry): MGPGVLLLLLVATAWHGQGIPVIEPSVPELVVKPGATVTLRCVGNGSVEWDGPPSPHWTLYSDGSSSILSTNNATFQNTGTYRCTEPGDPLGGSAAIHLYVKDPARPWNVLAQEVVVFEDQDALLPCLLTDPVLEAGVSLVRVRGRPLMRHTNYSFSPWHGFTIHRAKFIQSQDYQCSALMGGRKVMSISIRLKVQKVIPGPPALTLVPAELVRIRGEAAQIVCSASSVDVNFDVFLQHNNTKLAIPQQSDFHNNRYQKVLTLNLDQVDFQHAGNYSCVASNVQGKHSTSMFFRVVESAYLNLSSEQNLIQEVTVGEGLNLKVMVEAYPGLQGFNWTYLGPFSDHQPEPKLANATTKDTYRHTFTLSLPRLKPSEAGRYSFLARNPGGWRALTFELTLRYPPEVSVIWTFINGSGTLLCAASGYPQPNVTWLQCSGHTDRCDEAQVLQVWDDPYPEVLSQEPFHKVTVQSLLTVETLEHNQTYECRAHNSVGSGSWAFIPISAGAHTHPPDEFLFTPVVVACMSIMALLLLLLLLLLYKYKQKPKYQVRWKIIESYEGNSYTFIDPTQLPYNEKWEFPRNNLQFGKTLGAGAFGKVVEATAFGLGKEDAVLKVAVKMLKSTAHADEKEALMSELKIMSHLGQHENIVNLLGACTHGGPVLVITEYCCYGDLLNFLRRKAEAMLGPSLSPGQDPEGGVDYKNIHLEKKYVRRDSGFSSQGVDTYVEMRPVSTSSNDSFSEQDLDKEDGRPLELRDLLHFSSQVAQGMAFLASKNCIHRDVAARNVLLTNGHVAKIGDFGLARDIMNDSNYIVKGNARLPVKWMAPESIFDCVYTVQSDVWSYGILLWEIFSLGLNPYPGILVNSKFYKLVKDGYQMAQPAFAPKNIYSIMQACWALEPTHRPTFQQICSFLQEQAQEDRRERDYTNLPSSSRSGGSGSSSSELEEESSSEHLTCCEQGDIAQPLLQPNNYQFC
# [19] = molecular target: Macrophage colony-stimulating factor 1 receptor (Homo sapiens) (UniProt P07333); conditions: at 1 µM
# [20] = molecular target: Tyrosine-protein kinase Fyn (Homo sapiens) (UniProt P06241); conditions: at 0.1 µM
# Sequence of Tyrosine-protein kinase Fyn (Homo sapiens) (P06241 2-537 limits assumed): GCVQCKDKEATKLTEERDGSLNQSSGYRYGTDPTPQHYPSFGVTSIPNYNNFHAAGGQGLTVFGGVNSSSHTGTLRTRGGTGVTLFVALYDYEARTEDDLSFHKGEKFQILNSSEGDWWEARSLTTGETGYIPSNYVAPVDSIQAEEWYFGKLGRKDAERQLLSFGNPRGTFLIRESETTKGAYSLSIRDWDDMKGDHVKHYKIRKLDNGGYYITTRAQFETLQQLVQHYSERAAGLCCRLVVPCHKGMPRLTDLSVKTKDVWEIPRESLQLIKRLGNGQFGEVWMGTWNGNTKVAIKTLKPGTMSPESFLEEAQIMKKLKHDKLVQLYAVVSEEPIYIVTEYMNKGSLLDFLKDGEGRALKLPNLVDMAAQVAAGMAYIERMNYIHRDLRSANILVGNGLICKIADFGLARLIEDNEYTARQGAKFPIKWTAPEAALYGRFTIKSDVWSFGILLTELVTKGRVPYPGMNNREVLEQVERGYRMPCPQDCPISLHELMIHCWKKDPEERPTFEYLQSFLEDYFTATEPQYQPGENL
Compound,inhibition [1] [%],inhibition [2] [%],inhibition [3] [%],inhibition [4] [%],inhibition [5] [%],inhibition [6] [%],inhibition [7] [%],inhibition [8] [%],inhibition [9] [%],inhibition [10] [%],inhibition [11] [%],inhibition [12] [%],inhibition [13] [%],inhibition [14] [%],inhibition [15] [%],inhibition [16] [%],inhibition [17] [%],inhibition [18] [%],inhibition [19] [%],inhibition [20] [%]
Cn1c(-c2nonc2N)nc2cnccc21,6.44,1.82,3.22,4.27,3.27,3.89,-0.49,3.76,3.15,12.2,10.4,4.28,5.16,5.36,6.27,2.31,-0.12,-0.13,4.58,1.61
COc1ccc2ncn(-c3cc(O[C@H](C)c4ccccc4C(F)(F)F)c(C(N)=O)s3)c2c1,1.28,8.29,43,0.45,11.6,0.31,-2.42,1.25,0.51,35.9,83.6,97,99.2,0.16,2.3,1.9,15,-0.05,5.84,0.53
N#Cc1cccc(Nc2ncc(-c3ccccc3)o2)c1,6.35,1.6,2.44,2.51,0.06,1.87,5.4,2.82,1.01,8.32,4.83,2.12,1.8,6.6,9.89,-0.11,3.1,3.05,14.6,1.43
